# PubChem BioAssay (NCATS)
# Records with an inconclusive call do not appear. Where a call stands in place of a potency, no number is given. Activity calls are given as the source filed them. Unless noted, the call rests on the fitted dose curve; in most records, active means well fitted curve in the direction sought with a large enough effect; inconclusive means small, poorly fitted or top-dose-only effect, or another doubt; inactive means no such curve, though single readings can be large; an effect the other way counts as inactive or inconclusive.
# Legend:
# [1] = target: Lysosomal acid glucosylceramidase (Homo sapiens) (UniProt P04062); experiment: Glucocerebrosidase-p2 (AID 348; in the data active means potency below about 10 µM; further: potency means the concentration at half of the fitted maximal effect); details: purified GBA, blue fluorogenic substrate, 40 min
# Chain of Lysosomal acid glucosylceramidase (Homo sapiens) (P04062 whole entry, looked up): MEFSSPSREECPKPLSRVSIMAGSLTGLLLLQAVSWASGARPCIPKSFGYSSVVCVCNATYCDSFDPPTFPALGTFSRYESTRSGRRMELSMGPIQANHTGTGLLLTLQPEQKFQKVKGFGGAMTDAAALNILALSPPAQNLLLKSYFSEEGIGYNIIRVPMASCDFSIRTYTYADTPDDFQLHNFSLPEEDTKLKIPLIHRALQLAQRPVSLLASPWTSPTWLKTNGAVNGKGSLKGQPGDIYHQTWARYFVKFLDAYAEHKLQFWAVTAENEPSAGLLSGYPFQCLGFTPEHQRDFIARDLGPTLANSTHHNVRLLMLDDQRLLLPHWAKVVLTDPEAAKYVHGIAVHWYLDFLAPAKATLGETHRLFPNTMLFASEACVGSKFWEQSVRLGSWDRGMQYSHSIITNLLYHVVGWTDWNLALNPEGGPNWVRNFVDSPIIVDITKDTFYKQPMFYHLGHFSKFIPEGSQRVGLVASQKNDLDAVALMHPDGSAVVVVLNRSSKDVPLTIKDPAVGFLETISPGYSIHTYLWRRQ
# Method in brief: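 Compounds titrated from 0.6 nM upwards against 0.2 nM enzyme in pH 5.9 citric acid/KH2PO4, taurocholate, tween-20; blue fluorogenic substrate 80 uM, 40 min room temperature, stopped and read Ex 365/Em 440 for AC50.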
# [2] = AP1 Signaling Pathway (AID 357; active means well fitted curve in either direction with a large enough effect, not every such curve was filed as active;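 further: ME-180 reporter cells stimulated with EGF at its EC50 level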); details: ME-180 (cervical carcinoma) AP-1-bla reporter, EGF-induced, beta-lactamase ratio, 5 h; at 7.69 µM (top of the series)
# Method in brief: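 A ratiometric CCF4 readout (405 nm excitation; 460 and 530 nm emission) quantified AP-1-driven beta-lactamase in ME-180 cells after 5 h with compound and EC50 EGF; AC50 values were derived for activators and inhibitors.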
# [3] = target: Glucocorticoid receptor (Homo sapiens) (UniProt P04150); experiment: GR-GFP Redistribution (AID 450;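 active means compounds whose dose series gives a full or clear partial fitted curve of increased nuclear translocation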; further: potency means the concentration at half of the fitted maximal effect); details: U2OS GR-GFP nuclear translocation, laser cytometry, 2 h
# Chain of Glucocorticoid receptor (Homo sapiens) (P04150 whole entry, looked up, the tested form may be a part): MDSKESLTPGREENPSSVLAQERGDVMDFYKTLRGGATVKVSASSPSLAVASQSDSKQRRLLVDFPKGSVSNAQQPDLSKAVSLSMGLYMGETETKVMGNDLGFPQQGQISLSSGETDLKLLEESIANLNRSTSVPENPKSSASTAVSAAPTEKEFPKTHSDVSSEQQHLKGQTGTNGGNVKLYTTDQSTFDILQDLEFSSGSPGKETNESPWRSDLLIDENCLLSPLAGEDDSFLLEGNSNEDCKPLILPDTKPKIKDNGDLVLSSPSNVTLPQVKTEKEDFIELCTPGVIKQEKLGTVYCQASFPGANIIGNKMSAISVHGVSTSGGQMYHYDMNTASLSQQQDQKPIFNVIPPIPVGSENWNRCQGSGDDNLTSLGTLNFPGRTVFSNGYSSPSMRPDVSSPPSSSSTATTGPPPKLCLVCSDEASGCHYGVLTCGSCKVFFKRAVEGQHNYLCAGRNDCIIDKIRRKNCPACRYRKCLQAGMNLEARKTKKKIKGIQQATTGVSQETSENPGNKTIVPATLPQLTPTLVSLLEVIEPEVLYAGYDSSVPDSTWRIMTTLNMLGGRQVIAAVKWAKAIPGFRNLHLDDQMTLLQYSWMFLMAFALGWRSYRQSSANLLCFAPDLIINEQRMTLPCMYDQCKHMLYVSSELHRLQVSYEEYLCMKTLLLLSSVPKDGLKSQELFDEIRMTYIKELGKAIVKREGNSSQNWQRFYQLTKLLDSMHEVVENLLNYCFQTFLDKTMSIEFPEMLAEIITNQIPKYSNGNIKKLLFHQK
# [4] = target: Glucocorticoid receptor (Homo sapiens) (UniProt P04150); experiment: GR-EFC Redistribution (AID 451; calls by dose curve; further: potency means the concentration at half of the fitted maximal effect); details: CHO-K1 GR-EFC translocation, beta-gal luminescence, 2 h
# Method in brief: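 CHO-K1 cells expressing nuclear EA and GR-ED fragments of b-gal; compounds titrated up to 46 uM final, 2 h at 37 C. GR nuclear translocation read as complemented b-gal luminescence after 1 h RT detection.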
# [5] = target: Mitogen-activated protein kinase 10 (Mus musculus) (UniProt Q61831); experiment: JNK3 AlphaScreen Assay (AID 530; active means well fitted curve in either direction with a large enough effect, not every such curve was filed as active;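 further: kinase came from lysate of stimulated human HepG2 cells; signal reports phosphorylation of biotinylated GST-cJun 1-79 at Ser73 with 10 µM ATP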)
# Method in brief: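 qHTS format: compounds tested as titrations against IL-1beta/TNF-alpha-activated HepG2 lysate JNK3 with biotin-GST-cJun substrate and 10 uM ATP at room temperature. Loss of anti-phospho-cJun AlphaScreen signal indicates inhibition.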
# [6] = target: 3',5'-cyclic-AMP phosphodiesterase 4B (Homo sapiens) (UniProt Q07343); experiment: qHTS Assay for Inhibitors of PDE-IV (AID 607; active means well fitted activation curve with a large enough effect in the main read-out, with a control signal flat, not every such curve was filed as active)
# Chain of 3',5'-cyclic-AMP phosphodiesterase 4B (Homo sapiens) (Q07343 whole entry, looked up): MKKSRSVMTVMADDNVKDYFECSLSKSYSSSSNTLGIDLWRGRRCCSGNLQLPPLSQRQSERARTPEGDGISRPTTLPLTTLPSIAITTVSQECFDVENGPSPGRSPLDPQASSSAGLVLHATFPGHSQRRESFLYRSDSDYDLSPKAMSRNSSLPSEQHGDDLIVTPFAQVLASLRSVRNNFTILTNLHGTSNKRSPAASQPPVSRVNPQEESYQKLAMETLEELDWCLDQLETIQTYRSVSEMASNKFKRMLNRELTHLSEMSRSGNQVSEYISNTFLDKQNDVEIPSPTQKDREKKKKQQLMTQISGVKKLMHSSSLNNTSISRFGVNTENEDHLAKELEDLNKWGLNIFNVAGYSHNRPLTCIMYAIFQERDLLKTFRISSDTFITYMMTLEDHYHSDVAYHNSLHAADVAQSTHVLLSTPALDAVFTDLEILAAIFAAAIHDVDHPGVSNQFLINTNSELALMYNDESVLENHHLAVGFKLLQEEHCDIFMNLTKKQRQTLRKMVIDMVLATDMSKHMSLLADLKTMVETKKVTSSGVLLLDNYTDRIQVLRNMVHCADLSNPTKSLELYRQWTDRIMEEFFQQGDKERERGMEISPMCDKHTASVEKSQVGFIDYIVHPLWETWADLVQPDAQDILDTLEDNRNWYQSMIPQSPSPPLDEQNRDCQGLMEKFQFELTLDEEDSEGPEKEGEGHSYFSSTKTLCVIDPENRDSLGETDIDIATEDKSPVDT
# Method in brief: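 ACTOne HEK293 cells carry a modified cAMP-gated CNG channel and express endogenous PDE4; plated 1000 cells/well, compounds up to 22.9 uM final. Membrane-potential dye fluorescence (ex 535/em 590) was read; parental cells received 10 uM forskolin + 100 uM RO 20-1724.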
# Furin (Homo sapiens) = Furin (Homo sapiens) (UniProt P09958); experiment: Furin counterscreen qHTS for Zika virus inhibitors (AID 1347149);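 further: purified recombinant full-length human furin enzyme at 5 nM; fluorescence gain from furin cutting a BOC-RVRR-AMC peptide substrate over 15 min; top concentration of the series differs between compounds; nearly all actives have a fitted effect of over 70% in size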
# Chain of Furin (Homo sapiens) (P09958 whole entry, looked up): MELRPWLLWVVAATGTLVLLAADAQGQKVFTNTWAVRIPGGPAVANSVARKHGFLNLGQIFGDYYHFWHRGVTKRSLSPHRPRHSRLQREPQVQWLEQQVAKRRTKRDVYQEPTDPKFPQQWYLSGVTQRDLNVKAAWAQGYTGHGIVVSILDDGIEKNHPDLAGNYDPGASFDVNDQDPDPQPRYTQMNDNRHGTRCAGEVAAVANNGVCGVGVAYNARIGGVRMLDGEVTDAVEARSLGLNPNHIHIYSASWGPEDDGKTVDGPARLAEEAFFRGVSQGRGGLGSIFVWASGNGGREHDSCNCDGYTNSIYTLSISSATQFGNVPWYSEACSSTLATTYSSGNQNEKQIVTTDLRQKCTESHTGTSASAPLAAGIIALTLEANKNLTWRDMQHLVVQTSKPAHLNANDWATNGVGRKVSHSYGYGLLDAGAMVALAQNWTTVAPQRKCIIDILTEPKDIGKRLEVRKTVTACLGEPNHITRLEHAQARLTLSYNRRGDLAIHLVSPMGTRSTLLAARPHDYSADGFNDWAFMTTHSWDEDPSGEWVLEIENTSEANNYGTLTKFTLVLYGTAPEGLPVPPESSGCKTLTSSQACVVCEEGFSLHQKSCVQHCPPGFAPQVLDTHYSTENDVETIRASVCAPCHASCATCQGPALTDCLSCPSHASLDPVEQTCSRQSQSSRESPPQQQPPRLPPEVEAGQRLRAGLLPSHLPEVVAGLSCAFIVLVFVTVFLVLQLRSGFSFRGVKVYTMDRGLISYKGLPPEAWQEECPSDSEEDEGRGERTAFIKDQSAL
# Method in brief: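 Fluorogenic cleavage of BOC-RVRR-AMC (2 microM final, Km ~15 µM) was monitored (ex 340, em 450 nm) at 37C after 15 min RT preincubation of 5 nM furin with compounds in HEPES pH 7.0 buffer with CaCl2 and Triton X-100. Percent inhibition was fitted to a 4-parameter Hill curve.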
# [7] = test system: Zika virus NS2B-NS3 protease (linked construct); experiment: Confirmatory screen NINDS AMC qHTS for Zika virus inhibitors (AID 1347152);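 further: AMC fluorescence gain from cleaved Bz-Nle-KRR-AMC substrate over 15 min; top concentration of the series differs between compounds; nearly all actives have a fitted effect of over 70% in size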
# Method in brief: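 Purified NS2B-NS3 protease with NS2B hydrophilic domain linked to NS3 protease domain by flexible linker, 1 nM final in 10 mM Tris-HCl pH 8.0, 0.01% Tween 20. Compounds preincubated 15 min, room temperature; Bz-Nle-KRR-AMC 10 microM (Km 18.3 µM); 15-min fluorescence change, 4-parameter Hill fit.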
# [8] = test system: Zika virus NS2B-NS3 protease (unlinked complex); experiment: Confirmatory screen GU AMC qHTS for Zika virus inhibitors (AID 1347153); further: nearly all actives have a fitted effect of over 70% in size
# Method in brief: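 Noncovalent NS2B hydrophilic domain/NS3 protease complex (25 nM) in 10 mM Tris-HCl pH 8.0, 0.01% Tween 20 was preincubated 15 min at room temperature with compounds. Then 10 µM AMC substrate (Km 18.3 µM) was added; fluorescence was read over 15 min and fitted to a 4-parameter Hill equation.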
# [9] = test system: Zika virus NS2B-NS3 protease; experiment: Primary screen GU AMC qHTS for Zika virus inhibitors (AID 1347154); further: potency means the concentration at half of the fitted maximal effect; nearly all actives have a fitted effect of over 70% in size
# Method in brief: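 Unlinked Zika NS2B hydrophilic domain–NS3 protease complex at 25 nM in 10 mM Tris-HCl pH 8.0, 0.01% Tween 20, with an AMC peptide substrate. Fluorescence change (340/450 nm) over 15 min at room temperature, normalized to controls, fitted to 4-parameter Hill.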
# [10] = Vero cells viability qHTS for Zika virus inhibitors (AID 1347167)
# Method in brief: (§1)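 Cells seeded at 2.5 x 10^5 cells/mL in DMEM with 4% FBS and attached overnight at 37 degrees C, then exposed to compound for 24 to 48 hours. Viability read as ATP content by CellTiter Glo luminescence.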
# [11] = Primary qHTS for small molecule stabilizers of the endoplasmic reticulum resident proteome: Secreted ER Calcium Modulated Protein (SERCaMP) assay (AID 1508630)
# Method in brief: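 GLuc-SERCaMP-expressing SH-SY5Y cells, pretreated 16 h with compound, are challenged with thapsigargin to empty ER calcium stores; after 4 h, coelenterazine is added directly to the medium and luminescence is imaged.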
# [12] = ZIKV-mCherry secondary qHTS for Zika virus inhibitors (AID 1347158); further: top concentration of the series differs between compounds
# Method in brief: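 After overnight seeding at 37 °C, Vero cells receive compound and then ZIKV-mCherry (MOI 1). Following 48-72 h infection, cells are fixed, counterstained with Hoechst, and imaged; percent infected cells is derived from an mCherry intensity cut-off of 450 RFU.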
# [13] = test system: Zika virus NS2B-NS3 protease (linked construct); experiment: 384 well plate NINDS Rhodamine confirmatory qHTS for Zika virus inhibitors (AID 1347164);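 further: fluorescence from protease cleavage of Ac-LKRR-rhodamine 110 substrate; potency means the concentration at half of the fitted maximal effect; nearly all actives have a fitted effect of over 65% in size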
# Method in brief: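 Linked protease at a final 5 nM, 30 nM or 60 nM was preincubated ~15 min with compounds, then given 10 microM Ac-LKRR-Rhodamine 110. Fluorescence (ex 485/em 538 nm) after 25 min in the dark at room temperature.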
# [14] = Tertiary RLuc qRT-PCR qHTS assay for Zika virus inhibitors (AID 1347169); further: top concentration of the series differs between compounds; nearly all actives have a fitted effect of over 55% in size
# Method in brief: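 Vero cells (1,000 per well) plated overnight at 37 degrees C, treated with compound in DMSO, then infected with recombinant ZIKV-RLuc (Cambodian) at MOI 1-2 for 48-72 hrs. Live-cell Renilla luciferase substrate added; luminescence read after 1-1.5 hrs.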
# [15] = test system: Zika virus NS2B-NS3 protease (unlinked); experiment: Optimization of GU AMC qHTS for Zika virus inhibitors: Unlinked NS2B-NS3 protease assay (AID 1347151); further: nearly all actives have a fitted effect of over 80% in size
# Method in brief: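 Noncovalent complex of NS2B hydrophilic domain and NS3 protease domain, 25 nM final, in 10 mM Tris-HCl pH 8.0, 0.01% Tween 20. AMC fluorescence change over 15 min at room temperature was fitted to a 4-parameter Hill equation.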
# [16] = HepG2 cells viability qHTS for Zika virus inhibitors (AID 1347168)
# Method in brief: as §1
# [17] = target: Catechol O-methyltransferase (Homo sapiens) (UniProt P21964); experiment: Confirmatory Screen for Target Class Profiling of Small Molecule Inhibitors of Methyltransferases (AID 1745852; calls by dose curve; further: potency means the concentration at half of the fitted maximal effect); details: MTase-Glo luminescence, SAH detection, recombinant enzyme; measured here: COMT max response; stronger effect = lower value
# Chain of Catechol O-methyltransferase (Homo sapiens) (P21964 whole entry, looked up): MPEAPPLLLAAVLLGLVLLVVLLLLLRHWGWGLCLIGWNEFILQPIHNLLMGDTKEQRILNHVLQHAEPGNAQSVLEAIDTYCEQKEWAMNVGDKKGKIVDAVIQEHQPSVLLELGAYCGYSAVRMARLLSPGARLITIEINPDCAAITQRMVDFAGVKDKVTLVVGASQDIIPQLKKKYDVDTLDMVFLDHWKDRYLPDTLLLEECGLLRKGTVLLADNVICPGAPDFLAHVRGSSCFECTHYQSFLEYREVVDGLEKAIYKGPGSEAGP
# [18] = target: Guanidinoacetate N-methyltransferase (Homo sapiens) (UniProt Q14353); experiment: as above; details: activity change, negative = inhibition: at 57.3 µM (top of the series) unless noted
# [19] = target: Nicotinamide N-methyltransferase (Homo sapiens) (UniProt P40261); experiment: as above; details: MTase-Glo luminescence, SAH detection, recombinant enzyme; measured here: NNMT max response; stronger effect = lower value
# Chain of Nicotinamide N-methyltransferase (Homo sapiens) (P40261 whole entry, looked up): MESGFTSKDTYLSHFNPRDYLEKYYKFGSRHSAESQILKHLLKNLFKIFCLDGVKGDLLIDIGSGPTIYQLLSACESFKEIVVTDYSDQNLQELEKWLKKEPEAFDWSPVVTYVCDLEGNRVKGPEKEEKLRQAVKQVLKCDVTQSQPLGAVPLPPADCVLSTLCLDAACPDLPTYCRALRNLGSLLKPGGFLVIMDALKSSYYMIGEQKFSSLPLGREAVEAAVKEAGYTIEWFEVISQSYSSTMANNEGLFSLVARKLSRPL
# [20] = target: Phenylethanolamine N-methyltransferase (Homo sapiens) (UniProt P11086); experiment: as above; details: MTase-Glo luminescence, SAH detection, recombinant enzyme; measured here: PNMT max response; stronger effect = lower value
# Chain of Phenylethanolamine N-methyltransferase (Homo sapiens) (P11086 whole entry, looked up): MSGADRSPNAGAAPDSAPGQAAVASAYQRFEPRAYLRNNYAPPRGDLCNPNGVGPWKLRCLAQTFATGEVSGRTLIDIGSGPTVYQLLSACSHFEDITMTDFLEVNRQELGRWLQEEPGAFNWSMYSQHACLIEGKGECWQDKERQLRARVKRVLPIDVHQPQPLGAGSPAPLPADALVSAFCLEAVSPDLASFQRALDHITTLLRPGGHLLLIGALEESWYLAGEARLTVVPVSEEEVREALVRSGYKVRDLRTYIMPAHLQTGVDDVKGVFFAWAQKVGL
# [21] = test system: Zika virus NS2B-NS3 protease (linked); experiment: 384 well plate NINDS AMC confirmatory qHTS for Zika virus inhibitors (AID 1347163); further: potency means the concentration at half of the fitted maximal effect; nearly all actives have a fitted effect of over 50% in size
# Method in brief: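 Linked protease 5/30/60 nM final; cpds up to 1 mM final, ~15 min preinc. Substrate Ac-VKTGKR-AMC 30 microM final. RT, dark, 25 min; FI ex 355/em 460; normalized to no-enzyme/no-inhibitor ctrls.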
compound,measurement,setting,value
Cc1c2ccccc2c(CSC(=N)N)c2ccccc12,Potency,[1],1.39 µM (active)
same,"activity change, negative = inhibition",[2],-16.8% (inactive)
same,Potency,[3],> 46 µM (inactive)
same,Potency,[4],> 9.22 µM (inactive)
same,"activity change, negative = inhibition",[5],27.8% [at 11.4 µM] (inactive)
same,Potency,[6],inactive
same,Potency,Furin (Homo sapiens),inactive
same,Potency,[7],inactive
same,Potency,[8],inactive
same,Potency,[9],21.2 µM (active)
same,Potency,[10],inactive
same,Potency,[11],inactive
O=C(Nc1cccc2ccccc12)O[C@@H]1CO[C@H]2[C@@H]1OC[C@@H]2NS(=O)(=O)c1cccc2cccnc12,Potency,Furin (Homo sapiens),inactive
same,Potency,[7],inactive
same,Potency,[8],inactive
N#Cc1ccc(OCC2CN(Cc3c[nH]c4ccccc34)C(=O)c3c(ccnc3-c3ccc(OCC(=O)O)cc3)O2)cc1 (configuration not stated),Potency,Furin (Homo sapiens),inactive
same,Potency,[7],inactive
same,Potency,[12],inactive
same,Potency,[13],39.8 µM (active)
same,Potency,[14],inactive
COc1ccc(-c2ccnc(N[C@H]3CO[C@H]4[C@@H]3OC[C@@H]4NS(=O)(=O)c3ccc4ccccc4c3)n2)cc1,Potency,Furin (Homo sapiens),inactive
same,Potency,[7],inactive
same,Potency,[8],inactive
CS(=O)(=O)c1ccc(Nc2ccc3c(c2)OCO3)c([N+](=O)[O-])c1,Potency,Furin (Homo sapiens),inactive
same,Potency,[7],inactive
same,Potency,[8],inactive
same,Potency,[14],inactive
Nc1ncnc2c1ncn2[C@@H]1O[C@H](C[C@@H](N)CC[C@H](N)C(=O)O)[C@@H](O)[C@H]1O,Potency,Furin (Homo sapiens),inactive
same,Potency,[15],inactive
same,Potency,[10],inactive
same,Potency,[16],inactive
same,Potency,[14],inactive
same,activity,[17],-81.8%
same,Potency,[18],21.7 µM (active)
same,activity,[19],-74.5%
same,activity,[20],-86.5%
N#Cc1ccccc1OCC1CN(Cc2cccc(C(F)(F)F)c2)C(=O)c2c(ccnc2-c2ccc(OCC(=O)O)cc2)O1 (configuration not stated),Potency,Furin (Homo sapiens),inactive
same,Potency,[7],inactive
same,Potency,[12],inactive
same,Potency,[21],70.8 µM (active)
same,Potency,[13],56.2 µM (active)
same,Potency,[14],inactive
